# Pf growth 96h = inhibits malaria parasite growth, 96 h | P. falciparum luciferase reporter growth, 96 h | Potency, µM (highest dose often 28.7 µM), hits mostly inhibitors | 6.9% of 320,000 active | AID 504834
#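 Two-generation exposure (96 h) targets delayed-death phenotype. Reporter parasites carrying integrated firefly luciferase, in red cells at 2% hematocrit and 0.05% parasitemia final, kept at 37 C, 5% CO2; luminescence loss indicates inhibition.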
# Shiga inhibitor = inhibitors of Shiga toxin in Vero cells; inhibition, % at 38.7 µM; 9.2% of 290,000 active; Vero cells, Shiga toxin protein synthesis inhibition reporter; in the data active means inhibition mostly above about 28%, no sharp cut-off; inactive means mostly below about 43%
# Cycloheximide cs = counter-screen for Shiga toxin inhibitors: cycloheximide protein synthesis inhibition | cell reporter, cycloheximide protein synthesis inhibition counterscreen | AID 2314 | max response, % | 12% of 300,000 active; in the data active means max response mostly above about 13%, no sharp cut-off; inactive means mostly below about 14%; further: read at 38.3 µM for the half of the compounds with a filed dose
# Pf growth 48h = P. falciparum growth inhibition at 48 hours (one generation) | AID 504832 | Potency, µM (titrated, usually from 28.7 µM), usual class: inhibitors | 5.9% of 310,000 active | P. falciparum luciferase growth in erythrocytes, 48 h
#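 Firefly luciferase activity from engineered P. falciparum reports growth; inhibitors lower the luminescent signal. Cultures contained 2% hematocrit erythrocytes at 0.1% final parasitemia.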
# NS1 inh = inhibitors of influenza NS1 protein function; Potency, µM (series often up to 46.1 µM); 0.4% of 270,000 active; AID 2326; calls by dose curve; further: actives are rising curves; nearly all actives have a fitted effect of over 50% in size
#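 In this qHTS, NS1 from influenza A is expressed in budding yeast, where it slows growth. Cells are switched from glucose to 2% galactose medium (pH 6.0, -URA), treated with compound, and growth recovery is read at OD600.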
# Hits are given with their value; n = inactive; u = inconclusive; x = no result shown; + = active, no number; [ ] = dose if it differs, or a comment. Hits are enriched below; roughly 21% of the tested compounds scored in any of these assays. Unless noted, the call rests on the fitted dose curve; in most records, active means well fitted inhibition curve with a large enough effect; inconclusive means small, poorly fitted or top-dose-only effect, or another doubt; inactive means no such curve, though single readings can be large or run the other way.
SMILES,Pf growth 96h,Shiga inhibitor,Cycloheximide cs,Pf growth 48h,NS1 inh
COCn1c(-c2ccc(OC)cc2)nc2ccccc21,u,+,51.1,n,n
CC1(C)CN2C(=O)c3ccccc3C2(C)S1 (stereo not given),n,n,n,n,x
CC(C)c1ccc2c(c1)C1(NN=C(c3ccccc3)S1)C(=O)N2 (stereo not given),u,68,33,3.3µM,n
O=C(CN1C(=O)C2C3C=CC(C3)C2C1=O)NCCC1=CCCCC1 (stereo not given),n,n,22.2,n,n
CCOCCCNC(=O)c1cc(Sc2ccc(F)cc2)nc2ccccc12,13.1µM,n,n,n,n
Nc1ccccc1NC(=O)c1ccccc1N,n,30.4,35.5,n,n
CC(=O)c1ccc(N2CCN(C(=O)Nc3cccc(F)c3)CC2)cc1,n,n,n,u,n
CCOc1ccc(NC(=O)CNC(=O)c2nn(-c3ccc(OC)c(OC)c3)c(=O)c3ccccc23)cc1,u,n,n,n,n
CCC(C)c1ccccc1NC(=O)C(C)N(C)Cc1cccc(OC)c1 (stereo not given),u,n,n,u,x
Cc1c(C(=O)Oc2cccc3ccccc23)cnn1-c1ccccc1,x,151,45,n,n
COc1ccc(C(C)NC(=O)c2ccncc2)cc1OC (stereo not given),u,n,n,n,n
O=C(OCC(=O)N1CCN(C(=O)c2ccco2)CC1)c1ccccc1O,n,32,n,x,n
Cc1nn(-c2ccccc2)c2c1C(c1ccc([N+](=O)[O-])cc1)C(C#N)=C(N)O2 (stereo not given),n,n,n,n,n
Cc1cc(C)nc(NC(=O)c2ccc([N+](=O)[O-])o2)n1,n,n,n,n,n
CN(C)Cc1cc(C(C)(C)C)c(O)c(C(C)(C)C)c1,1µM,n,n,n,n
CCOc1nc(NCc2ccco2)nc(Nc2ccccc2F)n1,u,+,27,n,n
CC1(C)CC(=O)C(C=Nc2cccnc2/N=C/C2=C(O)CC(C)(C)CC2=O)=C(O)C1,n,n,n,n,n
O=C(C1CCCN1S(=O)(=O)c1cccc2nsnc12)N1CCCCC1 (stereo not given),n,n,n,n,n
CN(C)S(=O)(=O)c1cc(NC(=O)CNCCN2CCOCC2)ccc1Cl,n,n,n,n,n
Cc1onc(-c2ccccc2Cl)c1C(=O)NCC(=O)O,u,n,n,n,n
O=C(NCCCn1ccnc1)c1cc(-c2cccnc2)nc2ccc(Br)cc12,1.5µM,n,n,12µM,n
CN(C)/C=C/C(=O)c1cnc(-c2cccc(Cl)c2)s1,n,67,25,n,n
O=c1[nH]c(=O)n(Cc2ccco2)c(O)c1C=NCc1ccc2c(c1)OCO2,u,n,n,n,n
Cn1cc(/C=C2\SC(=S)N(N3CCOCC3)C2=O)c2ccccc21,n,n,n,n,n
Cc1cccc(-n2c(SCC(=O)c3c(N)n(C4CC4)c(=O)[nH]c3=O)nnc2N2CCOCC2)c1,5.2µM,x,x,u,x
SMILES,Pf growth 96h,Shiga inhibitor,Cycloheximide cs,Pf growth 48h,NS1 inh
COc1cccc(NC(=O)c2cccc(C(=O)Nc3cccc(OC)c3)n2)c1,u,n,n,n,n
COc1ccnc(-n2cccc2/C=N/O)c1C#N,u,n,n,n,n
CCCCCCOc1ccc(N2C(=O)CC(SCCN)C2=O)cc1 (stereo not given),n,n,12.0,n,n
CCOc1ccc(S(=O)(=O)N(CC)CC(=O)NCc2ccncc2)cc1C,n,n,n,n,n
CC(NC(=O)Cc1cccs1)C(c1cccs1)N1CCN(c2ccccc2F)CC1 (stereo not given),u,n,n,u,n
O=C(CCc1nnc(-c2ccc(-c3ccccc3)cc2)o1)NCCc1ccccn1,u,n,18,n,n
Cc1c(C)n(-c2ccccc2)c2ncnc(NCCN(C)C)c12,n,n,n,n,n
COC(=O)c1cccc(C(=O)Nc2ccc(F)cc2)n1,n,n,n,n,n
COc1cc(OC)c(-c2nn3c(-c4ccco4)nnc3s2)cc1OC,n,n,n,10µM,n
CCc1ccccc1NC(=O)CSc1nnc(CNC(=O)c2ccco2)n1C,n,n,n,n,n
COc1cccc(/C=N/n2cnc3ccccc32)c1OC,n,n,31,x,n
COc1ccc(NC(=O)c2cccc3c2C(=O)c2ccc(-c4cnc(OC)nc4)cc2S3(=O)=O)cc1,n,x,x,u,x
Cc1nn(-c2ccccc2)c(N)c1-c1ccccc1,n,64.2,38.3,n,x
Cc1ccc(S(=O)(=O)n2ccc3c(OCCOCCNCc4ccc(F)cc4)cccc32)cc1,10.4µM,n,n,9.28µM,n
O=C(N/N=C/C(Br)=C/c1ccccc1)NC1CCCCC1,u,97,50,u,n
CC(C)(C)N(Cc1ccccc1)C(=O)COC(=O)C1CCN(c2ccc(C(F)(F)F)cn2)CC1,u,x,x,10µM,x
CCOC(=O)c1c(C)sc2c1N(C(=O)CN1CCOCC1)c1cc(Cl)ccc1S2,u,n,n,x,n
O=[N+]([O-])c1ccc(-c2ccc(/C=N/O)o2)cc1,n,109,33,n,n
COc1ccc(-n2ncc3c(=O)n(CC(=O)Nc4ccc5c(c4)OCCO5)cnc32)cc1,4.7µM,n,n,n,n
CC(C)(CNC(=O)CNC(=O)c1ccc(Cl)cc1Cl)N1CCOCC1,n,x,x,n,x
O=[N+]([O-])c1ccc(N=NNc2ccccc2)cc1,n,184.6,63.5,n,x
O=Cc1ccc(-c2ccc(C(=O)O)cc2)o1,n,88.0,34.7,n,n
Nc1c(C(=O)NCc2ccco2)nnn1CC(=O)Nc1ccc2c(c1)OCO2,u,n,n,12µM,x
CC(C)(C)NS(=O)(=O)c1ccc(CCC(=O)NCc2ccccn2)cc1,n,n,n,n,n
CCCCC(=O)Nc1ccc(NC(=S)NC(=O)c2cccs2)cc1OC,n,n,n,n,n
SMILES,Pf growth 96h,Shiga inhibitor,Cycloheximide cs,Pf growth 48h,NS1 inh
O=[N+]([O-])c1cc(C(F)(F)F)cc([N+](=O)[O-])c1Sc1n[nH]c(C(F)(F)F)n1,u,n,n,5.2µM,n
CCOc1ccc(N2C(=O)CC(N3CCN(c4ccccc4OC)CC3)C2=O)cc1 (stereo not given),2.6µM,n,n,2.9µM,n
CCn1cc(C(=O)NCc2ccco2)c(=O)c2cc(F)c(N3CCN(C(=O)c4ccco4)CC3)cc21,n,n,n,7.4µM,n[9.22 µM]
COc1ccc(CCNC(=O)C2CCN(C(=O)c3ccc([N+](=O)[O-])cc3)CC2)cc1,n,n,n,n[5.75 µM],n
O=C(O)[C@@H]1[C@@H](C(=O)NCc2ccncc2)[C@@H]2C=C[C@@H]1O2,x,x,x,x,n
CC(=O)c1c(C)[nH]c(C(=O)CSc2nnc3ccccn23)c1C,n,n,n,n,n
NC(=O)COC(=O)/C=C/c1ccccc1[N+](=O)[O-],n,n,n,n,x
Cc1nn(Cc2ccc(Cl)c(Cl)c2)c(C)c1NC(=O)c1noc2c1CCCCC2,6.6µM,n,n,n,n
O=C(NC1CC1)C1CC(=O)N(c2cccc(Cl)c2)C1 (stereo not given),u,n,n,10µM,n
Cc1cccc(C)c1-n1c(C)nn(CC2CC2)c1=O,n,n,n,u,x
Cc1cccc(C(=O)O/N=C2\CCCc3ccccc32)c1,n,41,24,n,n
O=C(Cc1cccs1)Nc1ccc(Cl)cc1,x,+,17,n,n
CCN(CC)CCN(Cc1cc2ccc(C)cc2[nH]c1=O)C(=O)Nc1ccc(Cl)cc1,u,78,38,u,n

# Screening results deposited in PubChem by National Center for Advancing Translational Sciences (NCATS).
